A short description of assay [1]: qHTS assay to identify small molecule agonists of the TGF-beta/Smad signaling pathway - cell viability counter screen (AID 1346829). Note: top concentration of the series differs between compounds; nearly all actives have a fitted effect of over 45% in size. In a few lines:
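In parallel with the Smad reporter read, viability of HEK 293T cells stably carrying SBE-bla is quantified by ATP luminescence following 5 hr compound treatment.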
(In general: qHTS replaces the single test concentration by a dilution series.)

Assay [2] in a line: qHTS assay to identify small molecule agonists of the TGF-beta/Smad signaling pathway (AID 1346859; active = well fitted activation curve with a large enough effect in the signal ratio in the repeat runs, not every such curve was filed as active; the % refers to the signal ratio; note: series mostly up to about 77 µM). In a few lines:
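After overnight seeding, SBE-bla HEK 293T cells are dosed with compounds in DMSO and kept 5 hr at 37 C, 5% CO2. LiveBLAzer-type FRET substrate is then applied for 2 hr at room temperature.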

Assay [3] concerns the target Thyrotropin-releasing hormone receptor (Homo sapiens) (UniProt P34981). As to the kind of experiment: qHTS assay to identify small molecule antagonists of the thyrotropin-releasing hormone receptor (TRHR) signaling pathway (AID 1346877; active = well fitted inhibition curve with a large enough effect in the repeat runs, not every such curve was filed as active; note: series mostly up to about 51 µM). The method in brief:
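TRHR-expressing HEK293 cells were seeded, cultured 18 h at 37 °C, then loaded with calcium dye for 2 h. Compounds were pre-incubated 5 min at room temperature before 1 nM TRH (final) was added, and kinetic fluorescence was recorded for 3 min.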

The target is the same in assay [4]. As to the kind of experiment: qHTS assay to identify small molecule agonists of the thyrotropin-releasing hormone receptor (TRHR) signaling pathway (AID 1346891; calls by dose curve; note: series mostly up to about 58 µM). The method in brief: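 Compounds were tested as agonists at 15 concentrations, in triplicate, on TRHR-Hek293 cells; calcium-sensitive dye fluorescence was recorded for 3 min following addition.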
Assay [5] in a line: Human pregnane X receptor (PXR) small molecule agonists, qHTS cell viability counter screen (AID 1346977). Note: nearly all actives have a fitted effect of over 50% in size. In a few lines:
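Viability counter screen: CellTiter-Fluor signal in PXR-Luc HepG2 cells, 24hr compound exposure, 37C, 5% CO2.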

A short description of assay [6]: Caspase-3/7 induction in HepG2 cells by small molecules, qHTS assay (AID 1346978). Note: nearly all actives have a fitted effect of over 15% in size. The method in brief: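 Wild-type HepG2 cells (2,000/well) were settled 5 h at 37 C, 5% CO2, then exposed to compounds in DMSO for 17 h. Caspase-3/7 activity was read by luminescence 30 min after adding Caspase-Glo 3/7 reagent at room temperature.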
A short description of assay [7]: Caspase-3/7 induction in CHO-K1 cells by small molecules, qHTS cell viability counter screen (AID 1346979). Note: nearly all actives have a fitted effect of over 35% in size. In a few lines:
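Viability readout by fluorescence (CellTiter-Fluor) on wild-type CHO-K1 cells exposed for 16hr at 37C and 5% CO2 to compounds delivered in DMSO; reagent incubated 1hr before reading.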

The nature of assay [8]: Caspase-3/7 induction in CHO-K1 cells by small molecules, qHTS assay (AID 1346980). Note: nearly all actives have a fitted effect of over 15% in size. The method in brief: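 Wild-type cells were seeded at 1,500 per well and settled 5 hr at 37 C, 5% CO2, then exposed to DMSO-dissolved compounds for 17 hr. Caspase-Glo 3/7 reagent was added, and luminescence was read after 30min at room temperature.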
A short description of assay [9]: Caspase-3/7 induction in HepG2 cells by small molecules, qHTS cell viability counter screen (AID 1346981). Note: series mostly up to about 92 µM; nearly all actives have a fitted effect of over 30% in size. The method in brief:
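Wild-type HepG2 cells (2,000/well) were allowed to settle for 5 hr at 37 C, 5% CO2, then dosed with compounds in DMSO by pin transfer. After 16 hr at 37 C, CellTiter-Fluor was added and fluorescence read 1 hr later.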

Assay [10] has as its target Nuclear receptor subfamily 1 group I member 2 (Homo sapiens) (UniProt O75469). The assay is described as follows: Human pregnane X receptor (PXR) small molecule agonists, qHTS assay (AID 1346982). Note: nearly all actives have a fitted effect of over 35% in size. The method in brief:
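PXR-Luc HepG2 cells (CYP3A4 promoter-driven luciferase) were seeded in medium with 5% charcoal-stripped FBS, left 5 hr at 37 C, then exposed to compounds in DMSO for 24 hr. Luminescence was read after ONE-Glo addition.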

The target of assay [11] is Cytochrome P450 2D6 (Homo sapiens) (UniProt P10635). As to the kind of experiment: Cytochrome P450 Family 2 Subfamily D Member 6 (CYP2D6) small molecule antagonists: luciferase reporter qHTS assay (AID 1671196). Note: nearly all actives have a fitted effect of over 50% in size. Note: potency is the fitted concentration of half-maximal effect. In a few lines: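 CYP2D6 enzyme–substrate mix was held with compound for 10 min at room temperature, then NADPH regeneration solution was added and the reaction ran 1 h at room temperature. Luciferin product was detected by luminescence after 20 min with detection reagent.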
Sequence of Cytochrome P450 2D6 (Homo sapiens) (P10635 whole entry, looked up): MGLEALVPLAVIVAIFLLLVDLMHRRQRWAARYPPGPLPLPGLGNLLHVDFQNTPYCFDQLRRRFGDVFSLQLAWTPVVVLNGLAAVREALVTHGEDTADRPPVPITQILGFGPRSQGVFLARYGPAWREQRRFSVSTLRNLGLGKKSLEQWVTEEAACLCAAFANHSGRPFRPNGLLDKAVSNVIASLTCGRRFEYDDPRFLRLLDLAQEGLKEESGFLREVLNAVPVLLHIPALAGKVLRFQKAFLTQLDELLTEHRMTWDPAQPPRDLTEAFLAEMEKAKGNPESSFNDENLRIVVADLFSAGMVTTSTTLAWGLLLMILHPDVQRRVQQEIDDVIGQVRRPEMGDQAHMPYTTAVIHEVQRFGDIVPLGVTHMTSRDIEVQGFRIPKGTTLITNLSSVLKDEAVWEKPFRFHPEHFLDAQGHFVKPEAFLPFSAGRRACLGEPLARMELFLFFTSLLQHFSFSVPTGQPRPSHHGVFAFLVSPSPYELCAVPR
Background: Reporter assays use an easily measured gene product as a stand-in for the process of interest.

The target in assay [12] is Cytochrome P450 2C9 (Homo sapiens) (UniProt P11712). The assay is described as follows: Cytochrome P450 Family 2 Subfamily C Member 9 (CYP2C9) small molecule antagonists: luciferase reporter qHTS assay (AID 1671198). Note: series mostly up to about 120 µM; nearly all actives have a fitted effect of over 50% in size. The method in brief: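 CYP2C9 activity was measured with a P450-Glo proluciferin substrate. Enzyme–substrate mix was held with compound for 10 min at room temperature, then NADPH regeneration solution was added for 1 h at 37C. Luciferin product was read as luminescence.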
Sequence of Cytochrome P450 2C9 (Homo sapiens) (P11712 whole entry, looked up): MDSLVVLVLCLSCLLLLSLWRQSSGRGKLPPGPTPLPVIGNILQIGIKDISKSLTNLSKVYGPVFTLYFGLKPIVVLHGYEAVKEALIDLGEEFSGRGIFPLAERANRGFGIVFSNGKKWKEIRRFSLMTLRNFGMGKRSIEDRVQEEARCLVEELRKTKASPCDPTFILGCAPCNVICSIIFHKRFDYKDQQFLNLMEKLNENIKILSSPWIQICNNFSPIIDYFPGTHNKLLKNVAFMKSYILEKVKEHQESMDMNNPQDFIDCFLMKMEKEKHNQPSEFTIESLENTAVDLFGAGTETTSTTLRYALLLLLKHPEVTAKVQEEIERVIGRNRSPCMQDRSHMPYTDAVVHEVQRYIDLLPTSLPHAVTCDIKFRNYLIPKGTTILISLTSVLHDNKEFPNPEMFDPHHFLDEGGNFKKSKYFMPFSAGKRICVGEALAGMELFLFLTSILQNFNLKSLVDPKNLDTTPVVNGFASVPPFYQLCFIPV

For assay [13], the target named is Cytochrome P450 1A2 (Homo sapiens) (UniProt P05177). The assay is described as follows: Cytochrome P450 Family 1 Subfamily A Member 2 (CYP1A2) small molecule antagonists: luciferase reporter qHTS assay (AID 1671199). Note: nearly all actives have a fitted effect of over 50% in size. Note: potency is the fitted concentration of half-maximal effect. In a few lines: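 Human CYP1A2 activity measured with a P450-Glo proluciferin substrate; compounds in DMSO preincubated 10 min at room temperature with enzyme-substrate mix, then NADPH regeneration system added for 1 h. Luciferin detection reagent, 20 min, luminescence read.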
Sequence of Cytochrome P450 1A2 (Homo sapiens) (P05177 whole entry, looked up): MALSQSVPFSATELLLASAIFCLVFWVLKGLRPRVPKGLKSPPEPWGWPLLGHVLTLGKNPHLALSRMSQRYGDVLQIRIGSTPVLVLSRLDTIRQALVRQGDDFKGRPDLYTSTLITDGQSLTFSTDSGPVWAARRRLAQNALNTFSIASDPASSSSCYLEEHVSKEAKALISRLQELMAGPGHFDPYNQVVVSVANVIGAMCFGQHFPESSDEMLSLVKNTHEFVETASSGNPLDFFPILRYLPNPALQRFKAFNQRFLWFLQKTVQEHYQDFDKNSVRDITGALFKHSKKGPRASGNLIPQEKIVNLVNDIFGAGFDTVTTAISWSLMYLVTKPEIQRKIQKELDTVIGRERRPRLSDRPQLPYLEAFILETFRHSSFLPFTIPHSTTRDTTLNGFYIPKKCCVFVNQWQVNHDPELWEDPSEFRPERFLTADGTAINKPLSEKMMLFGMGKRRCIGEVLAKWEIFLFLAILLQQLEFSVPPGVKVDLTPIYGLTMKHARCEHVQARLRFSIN

The target in assay [14] is Voltage-gated inwardly rectifying potassium channel KCNH2 (Homo sapiens) (UniProt Q12809). As to the kind of experiment: Human Ether-a-go-go-Related Gene (hERG) channel small molecule antagonists: fluorescence cell-based qHTS assay (AID 1671200). The method in brief: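 Thallium served as the potassium surrogate; its influx into dye-loaded U2OS cells carrying the channel was measured by fluorescence over 2 min.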
Sequence of Voltage-gated inwardly rectifying potassium channel KCNH2 (Homo sapiens) (Q12809 whole entry, looked up): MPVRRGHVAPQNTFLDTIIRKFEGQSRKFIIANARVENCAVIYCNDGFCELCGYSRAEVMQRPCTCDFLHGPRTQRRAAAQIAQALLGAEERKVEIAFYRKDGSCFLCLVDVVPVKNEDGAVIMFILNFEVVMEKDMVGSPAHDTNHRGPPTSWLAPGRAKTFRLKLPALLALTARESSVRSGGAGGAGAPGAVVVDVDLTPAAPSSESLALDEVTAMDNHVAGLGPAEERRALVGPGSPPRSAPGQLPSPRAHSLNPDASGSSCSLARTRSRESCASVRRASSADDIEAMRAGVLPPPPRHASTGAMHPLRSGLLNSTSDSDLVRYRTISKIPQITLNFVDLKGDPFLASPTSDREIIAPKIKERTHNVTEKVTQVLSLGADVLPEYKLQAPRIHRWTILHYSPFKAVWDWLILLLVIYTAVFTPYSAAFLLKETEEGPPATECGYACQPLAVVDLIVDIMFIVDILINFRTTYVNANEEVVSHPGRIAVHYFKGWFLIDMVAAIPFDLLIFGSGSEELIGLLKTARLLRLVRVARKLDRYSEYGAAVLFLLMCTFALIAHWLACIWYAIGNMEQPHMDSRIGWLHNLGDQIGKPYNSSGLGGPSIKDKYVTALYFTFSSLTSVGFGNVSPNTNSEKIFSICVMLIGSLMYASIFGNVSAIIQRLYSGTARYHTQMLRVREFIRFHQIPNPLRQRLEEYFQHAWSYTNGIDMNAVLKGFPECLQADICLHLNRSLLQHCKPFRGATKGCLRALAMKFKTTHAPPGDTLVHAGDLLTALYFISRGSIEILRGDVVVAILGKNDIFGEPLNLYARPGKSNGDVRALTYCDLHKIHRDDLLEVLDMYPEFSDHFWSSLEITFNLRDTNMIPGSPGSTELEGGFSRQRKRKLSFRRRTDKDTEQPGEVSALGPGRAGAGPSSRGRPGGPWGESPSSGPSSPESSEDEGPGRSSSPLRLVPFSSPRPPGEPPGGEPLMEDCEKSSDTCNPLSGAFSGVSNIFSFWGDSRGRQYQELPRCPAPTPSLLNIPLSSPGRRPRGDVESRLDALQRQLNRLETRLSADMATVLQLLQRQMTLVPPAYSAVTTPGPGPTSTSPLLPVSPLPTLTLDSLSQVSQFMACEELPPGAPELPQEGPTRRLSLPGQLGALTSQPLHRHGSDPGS
On the technique in general: hERG is a cardiac potassium channel; its block is linked to QT prolongation.

In assay [15] the target is Cytochrome P450 3A4 (Homo sapiens) (UniProt P08684). The assay is described as follows: Cytochrome P450 Family 3 Subfamily A Member 4 (CYP3A4) small molecule antagonists: luciferase reporter qHTS assay (AID 1671201). The method in brief:
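Relative luminescence units after 20 min with luciferin detection reagent served as read-out. Beforehand, CYP3A4 turned over a proluciferin substrate for 1 h at room temperature with NADPH regeneration, following 10 min compound preincubation.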

In assay [16] the target is Cytochrome P450 2C19 (Homo sapiens) (UniProt P33261). The assay is described as follows: Cytochrome P450 Family 2 Subfamily C Member 19 (CYP2C19) small molecule antagonists: luciferase reporter qHTS assay (AID 1671197). Note: series mostly up to about 120 µM; nearly all actives have a fitted effect of over 65% in size. The method in brief: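 Compounds were tested on CYP2C19 activity via proluciferin conversion to luciferin. The 37C, 1 h reaction followed NADPH addition; detection reagent stopped it.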
Sequence of Cytochrome P450 2C19 (Homo sapiens) (P33261 whole entry, looked up): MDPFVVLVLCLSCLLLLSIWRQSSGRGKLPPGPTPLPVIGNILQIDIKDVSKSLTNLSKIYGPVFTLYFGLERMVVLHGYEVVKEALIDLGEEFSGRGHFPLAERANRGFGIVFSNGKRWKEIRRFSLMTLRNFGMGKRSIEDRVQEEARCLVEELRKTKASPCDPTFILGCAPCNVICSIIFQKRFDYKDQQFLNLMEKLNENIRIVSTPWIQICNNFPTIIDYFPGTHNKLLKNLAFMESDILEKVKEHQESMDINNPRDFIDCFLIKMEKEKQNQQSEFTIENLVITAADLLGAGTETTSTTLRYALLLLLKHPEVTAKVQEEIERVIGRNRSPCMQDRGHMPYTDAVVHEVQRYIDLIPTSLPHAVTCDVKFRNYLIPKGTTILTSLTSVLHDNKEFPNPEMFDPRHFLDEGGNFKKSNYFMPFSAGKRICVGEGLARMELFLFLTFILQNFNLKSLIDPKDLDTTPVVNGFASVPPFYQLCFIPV

The target of assay [17] is Nuclear receptor subfamily 1 group I member 2 (Rattus norvegicus) (UniProt Q9R1A7). As to the kind of experiment: Rat pregnane X receptor (rPXR) activation by small molecules, qHTS assay (AID 1346983). Note: nearly all actives have a fitted effect of over 20% in size. The settings on record: rPXR luciferase reporter cells, One-Glo luminescence, 24 h; hits give high values. In a few lines: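 Cell-based rPXR luciferase reporter assay, 2,000 cells per well, rested 5hr at 37 C before compound addition in DMSO, then 24 hr at 37 C. One-Glo reagent was added and luminescence read after 30 min at room temperature.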
Sequence of Nuclear receptor subfamily 1 group I member 2 (Rattus norvegicus) (Q9R1A7 whole entry, looked up): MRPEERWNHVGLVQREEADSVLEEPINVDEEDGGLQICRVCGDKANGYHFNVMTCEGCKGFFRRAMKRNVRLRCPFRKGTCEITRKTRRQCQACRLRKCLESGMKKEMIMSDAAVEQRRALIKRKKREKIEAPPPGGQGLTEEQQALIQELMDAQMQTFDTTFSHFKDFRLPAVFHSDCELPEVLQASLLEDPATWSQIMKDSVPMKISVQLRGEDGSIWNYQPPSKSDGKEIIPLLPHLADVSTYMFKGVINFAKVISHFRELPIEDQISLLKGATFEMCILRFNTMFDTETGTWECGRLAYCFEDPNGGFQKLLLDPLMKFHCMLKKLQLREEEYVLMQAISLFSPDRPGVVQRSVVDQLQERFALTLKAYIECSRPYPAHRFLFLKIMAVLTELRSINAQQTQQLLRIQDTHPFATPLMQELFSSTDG

Assay [18] has as its target Nuclear receptor subfamily 1 group I member 2 (Homo sapiens) (UniProt O75469). As to the kind of experiment: CYP3A4 induction through human pregnane X receptor (PXR) by small molecules, qHTS assay (AID 1346984). Note: nearly all actives have a fitted effect of over 40% in size. The method in brief:
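DPX-2 cells (HepG2 co-transfected with PXR and CYP3A4 promoter-luciferase) treated with compounds 24 h at 37C; luciferin-IPA CYP3A4 substrate 3uM final added for 3 h, then One-Glo; luminescence read. qHTS format.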

Assay [19] has the same target. As to the kind of experiment: Human pregnane X receptor (PXR) activation by small molecules, qHTS assay (AID 1346985). Note: nearly all actives have a fitted effect of over 40% in size. In a few lines:
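DPX-2 cells (HepG2 co-transfected with a PXR response element and a CYP3A4-promoter luciferase construct) were seeded at 2,000 per well, rested 5 hr at 37C, then exposed to DMSO-dissolved compounds for 24 hr. Activation was read as luciferase luminescence.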

A number with no mark means an inactive call. Records with an inconclusive call do not appear. The source made the active and inactive calls. Unless noted, calls come from the whole dose curve; as a rule, active = well fitted curve in the direction sought with a large enough effect in the repeat runs; inconclusive = weak or mixed curves; inactive = no such curve, though single readings can be large; an effect the other way counts as inactive or inconclusive. Where a SMILES comes first, the peptide text is derived from it.
% is set by controls: 0 for no effect and ±100 for the full control effect.

Sequence of Cytochrome P450 3A4 (Homo sapiens) (P08684 whole entry, looked up): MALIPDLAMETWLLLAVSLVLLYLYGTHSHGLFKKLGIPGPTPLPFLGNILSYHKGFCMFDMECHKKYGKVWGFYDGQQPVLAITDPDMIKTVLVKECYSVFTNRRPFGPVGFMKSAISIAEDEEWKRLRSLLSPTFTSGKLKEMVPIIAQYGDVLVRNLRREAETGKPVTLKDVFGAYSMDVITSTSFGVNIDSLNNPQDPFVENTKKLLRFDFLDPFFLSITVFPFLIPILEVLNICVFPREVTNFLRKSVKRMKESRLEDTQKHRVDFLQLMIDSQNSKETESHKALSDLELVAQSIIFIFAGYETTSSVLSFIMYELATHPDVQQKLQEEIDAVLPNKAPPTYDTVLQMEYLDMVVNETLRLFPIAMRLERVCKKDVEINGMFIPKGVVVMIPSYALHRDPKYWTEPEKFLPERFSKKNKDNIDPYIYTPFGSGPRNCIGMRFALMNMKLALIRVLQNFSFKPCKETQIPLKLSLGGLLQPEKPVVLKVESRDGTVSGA
Sequence of Thyrotropin-releasing hormone receptor (Homo sapiens) (P34981 whole entry, looked up): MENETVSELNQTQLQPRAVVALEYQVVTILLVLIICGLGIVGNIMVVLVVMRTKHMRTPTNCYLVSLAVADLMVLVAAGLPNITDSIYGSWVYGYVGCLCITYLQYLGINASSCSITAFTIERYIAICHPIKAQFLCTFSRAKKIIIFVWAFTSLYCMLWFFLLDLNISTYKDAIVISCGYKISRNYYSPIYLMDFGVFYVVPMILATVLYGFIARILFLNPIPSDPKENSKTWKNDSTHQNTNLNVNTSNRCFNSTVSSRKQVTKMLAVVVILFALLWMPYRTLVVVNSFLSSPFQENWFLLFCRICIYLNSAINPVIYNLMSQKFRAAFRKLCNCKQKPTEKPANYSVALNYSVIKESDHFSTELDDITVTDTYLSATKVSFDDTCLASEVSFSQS
Sequence of Nuclear receptor subfamily 1 group I member 2 (Homo sapiens) (O75469 whole entry, looked up): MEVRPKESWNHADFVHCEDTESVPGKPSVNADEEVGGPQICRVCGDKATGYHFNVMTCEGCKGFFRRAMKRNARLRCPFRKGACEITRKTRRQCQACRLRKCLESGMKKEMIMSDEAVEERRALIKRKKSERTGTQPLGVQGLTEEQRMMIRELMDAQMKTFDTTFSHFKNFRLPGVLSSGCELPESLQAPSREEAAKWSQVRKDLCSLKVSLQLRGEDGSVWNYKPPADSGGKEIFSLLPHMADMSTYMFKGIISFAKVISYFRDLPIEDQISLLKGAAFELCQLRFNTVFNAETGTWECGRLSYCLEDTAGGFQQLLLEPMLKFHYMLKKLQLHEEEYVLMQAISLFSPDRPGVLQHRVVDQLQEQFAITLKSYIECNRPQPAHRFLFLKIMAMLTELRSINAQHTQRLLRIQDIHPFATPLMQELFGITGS

Turning to `C[Si]1(C)O[Si](C)(C)O[Si](C)(C)O[Si](C)(C)O[Si](C)(C)O1`, the compound was classed as inactive in [1], in assay [2], in assay [3], in assay [4], in [5] and in [6]. The compound was classed as inactive in assay [8] and in assay [9]. In addition, the Potency result in [7], in assay [10], in [11], in assay [12], in assay [13] and in assay [14] was “inactive” throughout. Besides, in assay [15], the Potency result is “inactive”.

In the case of `C/C=C(\C)C(C)=O`, the compound was called inactive in assay [1], in assay [2], in assay [3], in assay [4], in [5] and in [6]. Besides, the result in [8] and in assay [9] was inactive. In addition, the Potency entry in assay [7], in assay [10], in [11], in assay [16], in assay [12] and in assay [13] was “inactive” each time. For the same compound, the Potency entry in [14] and in assay [15] was “inactive” each time.

With `CC(=O)N[C@@H](CO)C(=O)N[C@@H](CC(=O)O)C(=O)N[C@@H](CCCCN)C(=O)N1CCC[C@H]1C(=O)O` (Ac-SDKP-OH), the compound was classed as inactive in [1], in [2], in assay [3], in [4], in assay [5] and in assay [6]. In addition, the compound was called inactive in [8] and in assay [9]. In addition, the Potency entry in assay [7], in assay [10], in assay [11], in assay [13], in [14] and in assay [15] was “inactive” in each case.

In the case of `[O-][n+]1cccc(/C(Cl)=N/OC[C@@H](O)CN2CCCCC2)c1`, the compound was classed as inactive in assay [1], in assay [2], in [3], in assay [4], in [5] and in assay [6]. For the same compound, the compound was called inactive in assay [8] and in [9]. For the same compound, the Potency result in [7], in assay [10], in [12], in assay [13] and in assay [14] was “inactive” each time. Also, the Potency in assay [11] was 15.5 µM (active).

For `NCc1ccc(S(N)(=O)=O)cc1`, the compound was called inactive in [1], in assay [2], in [3], in assay [4], in assay [5] and in assay [6]. The call in assay [8] and in assay [9] was inactive. Further, the Potency result in assay [7], in assay [10], in [18], in assay [19], in assay [11] and in assay [13] was “inactive” throughout. Also, the Potency entry in assay [14] and in assay [15] was “inactive” each time. In addition, the max activation in assay [17] is -0.0614%.

Turning to `COCCc1ccccn1`, the compound was called inactive in assay [1], in assay [2], in assay [3], in assay [4], in assay [5] and in [6]. Further, the compound was called inactive in assay [8] and in assay [9]. Moreover, the Potency entry in [7], in [10], in assay [11], in assay [16], in [12] and in [13] was “inactive” throughout. Moreover, the Potency result in assay [14] and in [15] was “inactive” each time.

In the case of `Cn1c(=O)c2[nH]c(Br)nc2n(C)c1=O`, the result in assay [1], in assay [2], in [3], in assay [4], in assay [5] and in assay [6] was inactive. Also, the call in [8] and in assay [9] was inactive. For the same compound, the Potency result in [7], in assay [10], in assay [18], in assay [19], in assay [11] and in [16] was “inactive” each time. Besides, the Potency result in [12], in [14] and in assay [15] was “inactive” throughout. Further, the max activation in assay [17] is -2.17%. In assay [13], the Potency is 24.5 µM (active).

These data come from PubChem BioAssay (Tox21).
